KCNQ2 enhance = KCNQ2 (rat) channel potentiation; B-score at 10 µM; actives 0.54% (n = 310,000); CHO-K1 KCNQ2, FluxOR thallium flux fluorescence; hits give high values; O88943;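 active = fluorescence ratio B-score at least 3 SD of library B-scores, with initial fluorescence B-score within 3 of them, cut at about 5.3 in these data; same plate scores as AID 2156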;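 note: B-score of peak minus minimum over baseline fluorescence ratio after K+ and Tl+ stimulus; positive B-score means potentiation of KCNQ2 with more thallium influx and brighter signal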
Target sequence (O88943 whole entry, looked up): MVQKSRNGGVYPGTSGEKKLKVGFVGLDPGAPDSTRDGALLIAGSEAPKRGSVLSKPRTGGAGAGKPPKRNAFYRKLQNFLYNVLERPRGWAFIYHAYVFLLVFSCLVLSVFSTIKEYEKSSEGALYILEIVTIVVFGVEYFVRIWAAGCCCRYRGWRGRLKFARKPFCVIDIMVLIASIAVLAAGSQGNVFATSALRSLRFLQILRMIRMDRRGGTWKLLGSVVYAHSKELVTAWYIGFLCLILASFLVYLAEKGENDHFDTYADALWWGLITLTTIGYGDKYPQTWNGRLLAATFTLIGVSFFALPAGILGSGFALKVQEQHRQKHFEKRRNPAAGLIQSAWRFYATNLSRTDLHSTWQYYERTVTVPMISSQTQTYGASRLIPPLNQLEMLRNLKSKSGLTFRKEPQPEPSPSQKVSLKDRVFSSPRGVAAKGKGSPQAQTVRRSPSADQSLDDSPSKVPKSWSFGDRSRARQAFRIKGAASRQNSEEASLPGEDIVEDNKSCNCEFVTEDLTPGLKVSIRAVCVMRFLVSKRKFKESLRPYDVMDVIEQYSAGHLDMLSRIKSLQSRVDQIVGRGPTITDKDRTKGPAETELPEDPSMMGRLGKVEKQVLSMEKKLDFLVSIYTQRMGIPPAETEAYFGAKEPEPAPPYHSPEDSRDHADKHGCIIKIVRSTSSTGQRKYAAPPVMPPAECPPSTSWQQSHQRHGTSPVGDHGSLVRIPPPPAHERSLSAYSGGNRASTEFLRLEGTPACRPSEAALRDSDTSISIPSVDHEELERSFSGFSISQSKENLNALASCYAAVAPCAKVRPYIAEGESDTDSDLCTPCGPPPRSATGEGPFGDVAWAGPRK
KCNQ2 block = KCNQ2 (rat) channel inhibition. O88943. B-score at 10 µM. AID 2156. actives 1.1% (n = 310,000). CHO-K1 KCNQ2, FluxOR thallium flux, 20 min; hits give low values;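 active = fluorescence ratio B-score at most minus 3 library SDs, with starting brightness B-score within 2 library SDs, cut at about -5.5 in these data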
An asterisk follows results filed as active; i = inactive; . = no result shown. The list is not random: actives were taken first. Their share in the collection is about 1.6%.

SMILES	KCNQ2 enhance	KCNQ2 block
COc1ccccc1NC(=O)N1CCCC(c2nc3c(nnn3Cc3ccc(C)cc3)c(=O)[nH]2)C1 (centres undefined)	-6.2	-6.2*
CC1(C)CC(=O)C(C(C2=C(O)CC(C)(C)CC2=O)c2cccs2)C(=O)C1 (centres undefined)	6.2*	i
O=C(COC(=O)C1CCN(c2ccc(C(F)(F)F)cn2)CC1)NCCc1ccccc1	1.9	i
C[C@@H](C(=O)NCCc1ccccc1F)N1C(=O)N2CCc3c([nH]c4ccccc34)[C@@]2(C)C1=O	.	i
Cc1c(-c2ccccc2)nc2ccccc2c1C(=O)O	2.1	i
O=C(CN1C(=O)CSc2ccc(S(=O)(=O)N3CCOCC3)cc21)NCc1ccc(F)cc1	.	i
CC(O)(C#CCN1CCOCC1)c1ccccc1 (centres undefined)	0.49	i
CCOc1ccc(S(=O)(=O)Nc2nc3ccccc3nc2Nc2ccc(N3CCOCC3)cc2)cc1	-5.6	-5.6*
CCN(c1ccccc1)S(=O)(=O)c1cc(C(=O)Nc2ccc(Br)cc2)ccc1F	-6.2	-6.2*
O=S(=O)(O)c1ccc(N=Nc2ccccc2)cc1	0.12	i
Cc1ccc(NC(=O)c2sccc2SCc2cccc(C(F)(F)F)c2)cc1	-6.8	-6.8*
CC(C)c1ccc(C(=O)Nc2cccnc2)cc1	1.1	i
Cc1ccccc1CN(CC(=O)Nc1cccc([N+](=O)[O-])c1)S(=O)(=O)c1ccc(Cl)cc1	-6.6	-6.6*
O=C(COC(=O)c1ccccn1)c1ccc([N+](=O)[O-])cc1	.	i
Clc1ccc(CSc2nncn2-c2ccc3c(c2)OCCO3)cc1	-7.7	-7.7*
CCOc1ccccc1NC(=O)c1cc(CC(C)C)oc1C	-6.2	-6.2*
Cc1ccc(CCNC(=O)CN2C(=O)COc3ccc(S(=O)(=O)N4CCOCC4)cc32)cc1	0.21	i
O=C(CSc1ncnc2c1cnn2CCc1ccccc1)Nc1cccc(C(F)(F)F)c1	-6.7	-6.7*
COC(=O)c1cc(F)c(-n2cncn2)c(F)c1	0.25	i
CCc1cc(CNC(=O)CCc2nnc(CCCc3ccccc3)o2)on1	0.43	i
CC(=O)c1cccc(NC(=O)c2ccoc2C)c1	2.1	i
COc1ccc(CN(CCN(C)C)c2ccccn2)cc1	1.3	i
CCOc1cc(C(=O)N=c2sccn2C)ccc1OC(F)F	0.43	i
Cc1ccc2c(c1)N/C(=C(\C=C(/Cl)[N+](=O)[O-])[N+](=O)[O-])N2	-6.8	-6.8*
CN(C)C(=O)CSc1nnc(Cc2ccccc2)n1Cc1ccco1	0.02	i
SMILES	KCNQ2 enhance	KCNQ2 block
Cn1c2ccccc2c(=O)c2cc(C#CC3(O)CCCCC3)ccc21	1.1	i
CCCN(CCC)CC(O)Cn1cc(/C=C/C(=O)c2ccccc2)c2ccccc21 (centres undefined)	-6.3	-6.3*
O=C(O)[C@@H]1CCCC[C@@H]1C(=O)N1CCc2ccccc2C1CN1C(=O)c2ccccc2C1=O (some centres undefined)	.	i
CCN1CCN(C(=O)c2cn(CCOC)c(=O)c3c2c2ccccc2n3C)CC1	0.06	i
Cc1ccc(NCc2nnc(SCC(=O)c3ccccc3)n2Cc2ccco2)c(C)c1	-7.8	-7.8*
Cc1ccc(NC(=O)c2cc(C)nc3ccccc23)c(C)c1	-5.9	-5.9*
COc1ccc(Cc2nc3ccc(C(=O)NC(C)c4cn(C)nc4C)cc3o2)cc1 (centres undefined)	.	i
C/C(=N\Nc1ccc(C(=O)O)cc1)c1ccc(S(=O)(=O)NCc2ccco2)cc1	2.2	i
CCOC(=O)CC1(NC(=O)C2CCC(=O)N(CCc3ccccc3)C2)CCCCC1 (centres undefined)	-6.3	-6.3*
COc1ccc(C(=O)c2no[n+]([O-])c2C(=O)c2ccc(OC)cc2)cc1	.	i
Cc1occc1C(=O)Nc1ccccc1NC(=O)c1ccoc1C	0.04	i
COC(=O)CN(c1ccc(F)cc1)S(=O)(=O)c1ccccc1	0.81	i
NC(=O)c1ccccc1OCc1nnc(-c2ccccc2Br)o1	0.45	i
CN(CC(=O)Nc1cccc(F)c1)C(=O)c1ccccc1CCc1ccccc1	-6.2	-6.2*
O=C(O)CCCC(=O)N1CC(=O)Nc2ccccc21	1.7	i
COc1ccc(N2C(=O)CSC23C(=O)N2c4c(cccc43)C(C)=CC2(C)C)cc1 (centres undefined)	-6.2	-6.2*
O=C(NCCc1cn2ccsc2n1)C1CCCCC1	0.14	i
O=C(Nc1ccc2c(c1)OCO2)C(c1ccccc1)N1CCCCC1 (centres undefined)	.	i
OC(c1cc(-c2ccc(Cl)cc2)nc2ccccc12)C1CCCCN1 (centres undefined)	-7.3	-7.3*
CC(C)CNC(=O)c1c2c(nc3ccccc13)-c1ccccc1CC2	.	i
CC(C)OP(=O)(OC(C)C)C(NC(=O)c1ccc(Br)cc1)c1ccccc1 (centres undefined)	-8	-8*
COc1cc(NC(=S)NCc2cccnc2)cc(OC)c1	-7.4	-7.4*
CCCCc1ccc(S(=O)(=O)NCCCN2CCCC2=O)cc1	.	i
CSCCC(NS(=O)(=O)c1cccs1)C(=O)NCc1ccc(C)cc1 (centres undefined)	9.6*	i
COc1ccc(OC)c(-c2cnc(OC(C)(C)C)nc2OC(C)(C)C)c1	-5.7	-5.7*
SMILES	KCNQ2 enhance	KCNQ2 block
Cc1ccccc1OCC(O)CNC1CCC(NCC(O)COc2ccccc2C)CC1 (centres undefined)	-7.7	-7.7*
Cc1cccc2cc(C#N)c(SCC(=O)N3CC(=O)Nc4ccccc43)nc12	0.49	i
CCN(CCO)c1ccc(NC(=S)Nc2cccc(S(=O)(=O)N(C)C)c2)cc1	-6.7	-6.7*
N#Cc1ccccc1S(=O)(=O)N1CCN(S(=O)(=O)c2ccc(Br)c(C(=O)O)c2)CC1	.	i
CCOc1ccc(OCCOCCN2CCc3ccccc3C2)cc1	1.2	i
Cc1ccsc1C(=O)N1CCCC(N2CCN(c3cccc(Cl)c3)CC2)C1 (centres undefined)	-7.1	-7.1*
CCCCn1c(=O)[nH]c(=O)c2c1ncn2Cc1ccco1	0.89	i
CNC(=S)N/N=C/C1=CCC2CC1C2(C)C (centres undefined)	1.4	i
O=C(CNC(=O)c1cccc(Br)c1)N/N=C/c1cc(Br)cc(Br)c1O	.	i
CCn1c(/C=C/c2ccccc2)nc2ccccc21	.	i
COCCn1cc(C(=O)N2CCCC(C)C2)c2c3ccccc3n(C)c2c1=O (centres undefined)	-6.6	-6.6*
CCc1cc2c3c([nH]c2cc1S(=O)(=O)N1CCC2(CC1)OCCO2)CCCC3=O	1.6	i
COc1ccc(CNC(=S)Nc2cccc(F)c2)cc1	0.28	i
CC(C)C[C@H]1CN=C(Nc2ccccc2)N1CCCC1CCCC1	.	i
CCC(Oc1ccc(Br)cc1)C(=O)N1CCN(c2ncccn2)CC1 (centres undefined)	.	i
N/C(=N\OC(=O)N1c2ccccc2Sc2ccccc21)c1ccccc1	-6.5	-6.5*
COc1ccccc1CN1C(=O)CN(C2CCCCCC2)C(=O)C1c1ccc(F)cc1 (centres undefined)	-6.1	-6.1*
NNC(=S)Nc1c(Br)cc(F)cc1Br	0.17	i
Cc1ccc(NC(=S)NCc2ccc(S(N)(=O)=O)cc2)c(C)c1	0.24	i
O=C(c1cccs1)N1CCN(c2nnc(-c3ccccc3)c3ccccc23)CC1	-5.9	-5.9*
